From PubChem BioAssay (NCATS)
“And” between values parts separate entries of the source, which are not always exact repeats. Equal values may be shown once. Inconclusive results are not listed. Where a call stands in place of a potency, no number is given. The source made the active and inactive calls. Calls follow the shape of the dose curve; as a rule, active = well fitted cell-killing curve with a large enough effect; inconclusive = small, poorly fitted or top-dose-only effect; inactive = flat fitted curve, though single readings scatter.

assay: Cell Viability - SH-SY5Y (AID 544); conditions: SH-SY5Y neuroblastoma cell viability; viability change, negative = cytotoxic: at 92.2 µM (top of the series); also: nearly all actives have a fitted effect of over 55% in size
From the text: NIH Chemical Genomics Center [NCGC]
NIH Molecular Libraries Screening Centers Network [MLSCN]
National Institutes of Environmental Health Sciences [NIEHS]
National Toxicology Program [NTP]
We have developed a 1536-well cell-based assay for quantitative high throughput screening (qHTS) against a number of cell lines to determine in vitro cytotoxicity of small molecules. This particular assay uses the SH-SY5Y cell line which is derived from human neuroblastoma.
NCGC Assay Protocol Summary:
The CellTiter-Glo luminescent cell viability assay (Promega) is a homogeneous method to measure the number of viable cells in culture. The end point readout of this assay is based on quantitation of intracellular ATP, an indicator of metabolic activity, using the luciferase reaction. Luciferase catalyzes the oxidation of beetle Luciferin to oxyluciferin and light in the presence of ATP. The luminescent signal is proportional to amount of ATP present.
Using the CellTiter-Glo luminescent cell viability assay, the amount of cellular ATP was measured in the SH-SY5Y cell line with complete culture medium following compound treatment for 40 hours. The assay was performed in opaque white Kalypsys 1536-well plates. In the screen, tamoxifen and doxorubicin were used as positive controls. Library compounds were measured for their ability to cause acute toxicity in the cell line, as reflected by a decrease in intracellular ATP levels, in a concentration-dependent manner. […] AC50 values were determined from concentration-response data modeled with the standard Hill equation.
qHTS protocol for CellTiter Glo SH-SY5Y cellular assay
[Step] [Parameter] [Value] [Description]
1. Reagent; 5 uL; 1500 SH-SY5Y cells/well
2. Time; 5 hr; 37 °C incubation
4. Controls; 23 nL; Tamoxifen 0.34 uM to 100 uM & Doxorubicin 0.02 nM to 100 uM
5. Time; 40 hr; 37 °C incubation
6. Reagent; 5 uL; CellTiter Glo reagent
7. Time; 20 min; Room Temperature
8. Detection; Luminescence; Viewlux plate reader
Keywords: cell viability, cytotoxicity, SH-SY5Y cell line, luminescence, NTPHTS, NTPHTS_NCGC, NIEHS, EPA, DSSTox, MLSMR, MLSCN, NIH Roadmap, qHTS, NCGC
Potency is read from the fitted curve at half-maximal effect.

SMILES | Potency | viability change, negative = cytotoxic
Nc1ccn([C@H]2CC[C@@H](CO)O2)c(=O)n1 | inactive | –
COc1ccc2c(c1)c(CC(=O)O)c(C)n2C(=O)c1ccc(Cl)cc1 | inactive | –
Cc1cn([C@H]2C[C@H](N=[N+]=[N-])[C@@H](CO)O2)c(=O)[nH]c1=O | inactive | –
CC(COc1ccccc1)N(CCCl)Cc1ccccc1 (stereo not drawn) | 31.6 µM (active) | –
COc1ccc2[nH]cc(CCNC(C)=O)c2c1 | inactive | –
CC(C)NCC(O)c1ccc(O)c(O)c1 (stereo not drawn) | inactive | –
NCCS(=O)(=O)O | inactive | –
COc1cc2c(c(OC)c1OC)-c1ccc(OC)c(=O)cc1[C@@H](NC(C)=O)CC2 | 5.01 nM (active) and 3.98 nM (active) | –
O=c1[nH]cc(F)c(=O)[nH]1 | 15.8 µM (active) | –
NS(=O)(=O)c1cc2c(cc1Cl)NCNS2(=O)=O | inactive | –
O=c1c(-c2ccc(O)cc2)coc2cc(O)cc(O)c12 | – | -86.9% (active)
Cn1c(=O)c2c(ncn2C)n(C)c1=O | inactive | –
CC(C)C(=O)Nc1ccc([N+](=O)[O-])c(C(F)(F)F)c1 | inactive | –
COc1ccc(CCN(C)CCCC(C#N)(c2ccc(OC)c(OC)c2)C(C)C)cc1OC (stereo not drawn) | inactive | –
CCC1(c2ccccc2)C(=O)NCNC1=O | inactive | –
Nc1c2c(nc3ccccc13)CCCC2 | inactive | –
Cn1c(=O)c2[nH]cnc2n(C)c1=O | inactive | –
Cc1cn([C@H]2C=C[C@@H](CO)O2)c(=O)[nH]c1=O | inactive | –
